# GLP-1R inv ag = inverse agonists of human GLP-1 receptor. HEK293 GLP-1R CRE-luciferase, luminescence, 24 h; GLP-1R form is constitutively active. Potency, µM (titrated, usually from 38.3 µM), without a hit: at the top dose activity change, negative = inhibition, hits mostly inhibitors. 1.6% of 410,000 active. AID 624417; note: % is set by controls: 0 for no effect and ±100 for the full control effect; nearly all actives have a fitted effect of over 55% in size
# Target sequence (P43220 whole entry, looked up): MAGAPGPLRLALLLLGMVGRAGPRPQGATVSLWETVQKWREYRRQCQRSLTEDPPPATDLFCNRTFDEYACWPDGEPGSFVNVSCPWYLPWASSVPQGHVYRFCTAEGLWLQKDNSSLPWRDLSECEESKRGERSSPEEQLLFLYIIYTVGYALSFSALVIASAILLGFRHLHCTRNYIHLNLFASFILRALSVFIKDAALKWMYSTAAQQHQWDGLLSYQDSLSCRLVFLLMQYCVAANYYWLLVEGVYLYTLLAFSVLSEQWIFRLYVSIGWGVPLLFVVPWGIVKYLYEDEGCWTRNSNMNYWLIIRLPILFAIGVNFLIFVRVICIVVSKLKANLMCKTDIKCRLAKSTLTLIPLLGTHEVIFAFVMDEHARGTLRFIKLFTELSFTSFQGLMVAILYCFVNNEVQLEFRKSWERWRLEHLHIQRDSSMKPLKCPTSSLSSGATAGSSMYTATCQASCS
#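 Constitutively active GLP-1R drives a cAMP-responsive luciferase in stably transfected HEK293 cells; test compounds are added after overnight (12 h) attachment and left 24 hr, and signal loss in luminescence marks inhibition.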
# ATXN2 expr inh = reduces ATXN2 reporter expression in HEK-293 cells; 0.72% of 360,000 active; Potency, µM (titrated, usually from 57 µM), for the others: top-dose activity change, negative = inhibition, hits mostly inhibitors; HEK-293 ATXN2-luciferase reporter, luminescence, 24 h; AID 1745845; note: % is set by controls: 0 for no effect and ±100 for the full control effect; nearly all actives have a fitted effect of over 55% in size
#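 ATXN2-luciferase reporter cells (luciferase flanked by upstream and downstream ATXN2 gene portions) were treated 24 h at 37 °C with compounds at up to 57 uM. SteadyGlo luminescence gave expression; GF-AFC fluorescence gave viability.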
# GLP-1R agonist = agonists of human GLP-1 receptor | 0.007% of 380,000 active | P43220 | Potency, µM (doses to about 45.6 µM), inactives show at the highest dose activation, most hits filed as activators | HEK293 GLP-1R CRE-luciferase, luminescence, 4-6 h; cells express a hypersensitive GLP-1R form; note: % of control where 0% means no effect
# HepG2 viability = kills HepG2 cells in TGF-b inhibitor counter-screen | 0.76% of 410,000 active | HepG2 CAGA-GFP viability, ATP luminescence, 18 h | Potency, µM (series often up to 46.1 µM), for the others: at the highest dose activity change, negative = cytotoxicity, usual class: cytotoxic
#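 HepG2 CAGA-GFP cells (1000/well, DMEM with 1% FBS) received compound, then TGF-beta at 500 pg/mL final, and were incubated 18 hours at 37 degrees C. Viability was read by CellTiter-Glo luminescence. Media-only wells were set as complete cell-killing and DMSO as no toxicity.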
# TGFb SMAD3 inh = blocks TGF-b signaling. AID 588855. HepG2 CAGA-GFP TGF-b/SMAD3 reporter, GFP fluorescence, 18 h; TGF-beta stimulated, 500 pg/mL final. 1.2% of 410,000 active. Potency, µM (titrated, usually from 46.1 µM), without a hit: at the highest dose activity, negative = inhibition, hits mostly inhibitors; note: % is set by controls: 0 for no effect and ±100 for the full control effect; nearly all actives have a fitted effect of over 65% in size
#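 Using HEPG2 CAGA-GFP reporter cells at 1000 cells/well, we pinned test compounds, stimulated with recombinant TGF-beta (500 pg/mL final) and measured total well GFP after 18 h.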
# S2 tox = cell viability loss in ATXN counter-screen. 0.49% of 400,000 active. Potency, µM (doses to about 56.7 µM), hits mostly cytotoxic. S2 cells (HEK-293 line with an ATXN2-luciferase reporter) viability, CellTiter-Fluor protease fluorescence, 24 h; note: nearly all actives have a fitted effect of over 40% in size
# Numbers without * were called inactive; i = inactive; ? = inconclusive; . = no result shown; ! = repeats disagree. Hits are enriched below; roughly 3.7% of the tested compounds scored in any of these assays. Calls come from the whole dose curve; as a rule, active = well fitted curve in the direction sought with a large enough effect; inconclusive = small, poorly fitted or top-dose-only effect, or another doubt; inactive = no such curve, though single readings can be large; an effect the other way counts as inactive or inconclusive. Potency is the fitted concentration of half-maximal effect.
SMILES,GLP-1R inv ag,ATXN2 expr inh,GLP-1R agonist,HepG2 viability,TGFb SMAD3 inh,S2 tox
Cc1ccc2cc(CNC(C)c3cccc4ccccc34)c(N3CCC(O)CC3)nc2c1 (stereo not drawn),.,.,.,.,.,i
OCC1(Cc2cccc(Cl)c2)CCCN(Cc2ccc3cc(F)ccc3n2)C1 (stereo not drawn),12.6µM*,?,19.2%,-27.7%,?,i
COc1ccc(C(=O)/C(=C/c2cccs2)c2nc3ccccc3o2)cc1,11.2µM*,15.4%,-0.8%,-21.6%,-3.9%,i
CC(C)c1ccc2[nH]c(O)c(N=NC(=S)NCCc3ccccc3)c2c1,?,.,5.8%,-38.9%,?,?
CCN1CCN(Cc2ccc(NC(=O)c3ccc(C)c(NC(=O)c4csc(-c5ccncc5)n4)c3)cc2C(F)(F)F)CC1,-5.9%,0.0%,-2.1%,15.8µM*,?,?
CC(=O)Oc1ccc(N(C(C)=O)S(=O)(=O)c2ccc(Cl)cc2)c2ccccc12,39.8%,?,-5.6%,-16.6%,-29.9%,i
CCC(C(=O)Nc1cc(C)nn1-c1nc(C)cc(C)n1)c1ccccc1 (stereo not drawn),3.55µM*,-2.1%,18.9%,-30.1%,-23.9%,i
CC(C)C(NS(C)(=O)=O)c1nnc2n1CCN(Cc1cccc3ncccc13)CC2 (stereo not drawn),.,.,.,.,.,i
O=C(NCc1ccccc1)c1onc(CSc2ccccc2)c1C(=O)NCC1CC1,3.55µM*,-24.3%,-3.6%,-0.4%,?,i
Cc1cc(N2CCCCC2)nc2ccc(NC(=O)c3cccc(Cl)c3)cc12,?,?,.,-34.7%,-2.2%,?
CCn1ncc(CN2CCCC(C(=O)Nc3cccc(-c4cc5ccccc5[nH]4)c3)C2)c1C (stereo not drawn),3.55µM*,?,1.6%,-30.4%,?,i
COc1cc(-c2nc3ccc(C)cn3c2NCc2ccccc2)ccc1SC1CCCCC1,3.98µM*,?,-0.3%,-15.0%,?,?
CC(C)C[C@@H](CO)N(Cc1ccccc1)S(=O)(=O)N(Cc1ccccc1)[C@@H](CO)CC(C)C,2.51µM*,?,-2.3%,15.8µM*,10µM*,?
O=C(Nc1ccc2snnc2c1)Nc1cccc2ccccc12,10µM*,?,-17.4%,-0.3%,-3.5%,?
CCc1ccc(OCC(=O)NC(NC(=S)Nc2ccc(C)cc2C)C(Cl)(Cl)Cl)cc1 (stereo not drawn),5.01µM*,?,-35.7%,11.2µM*,11.2µM*,?
COc1ncccc1C(=O)N1CCOc2ccc(C(O)C(c3ccccc3)c3ccccc3)cc2C1 (stereo not drawn),.,.,.,.,.,i
N#CC1(c2ccc(F)cc2)CCC(=O)CC1,.,-0.9%,.,.,.,i
COc1ccc(C(=O)NCCn2cc(SCc3c(F)cccc3Cl)c3ccccc32)cc1,?,?,-4.0%,-11.9%,15.8µM*,14.1µM*
CCN(CC)S(=O)(=O)c1ccc(NC(=O)c2ccc3c(=O)n4c(nc3c2)CCCCC4)cc1,-21.1%,22.4µM*,.,-32.4%,?,.
CCCC(=O)N(C)c1ccc(/C=C2\C=Cc3ccccc32)cc1,.,.,.,-53.4%,-22.8%,.
CC(C)(C)[C@]1(O)CCN2CC3c4ccccc4CCc4cccc(c43)[C@@H]2C1 (stereo partly drawn),.,.,-0.1%,.,.,.
O=C1C=C(c2ccccc2)C(O)(c2ccccc2)C1 (stereo not drawn),-9.8%,0.3%,3.7%,-1.0%,-1.3%,i
COc1ccccc1C1CN(Cc2ccc(Sc3nncn3C)o2)Cc2ccccc2O1 (stereo not drawn),.,.,.,.,.,i
COc1ccc2sc(-c3ccc(N(C)C)cc3)c(C#CCCO)c2c1,6.8%,-7.7%,23.6%,-18.7%,-1.3%,i
CN(C)CC(CCC(CN(C)C)C(=O)c1ccccc1)C(=O)c1ccccc1 (stereo not drawn),?,7.52µM*,-5.5%,-102.6%,6.31µM*,7.52µM*
SMILES,GLP-1R inv ag,ATXN2 expr inh,GLP-1R agonist,HepG2 viability,TGFb SMAD3 inh,S2 tox
COc1ccc2c(c1)C(=O)N(Cc1ccccc1)C(=O)C2(C)C,4.2%,-19.3%,24.5%,8.7%,6.1%,i
CC(C)Cc1nc2cc(NS(=O)(=O)N(C)C)cc(C(=O)N3CCc4ccccc4C3)c2n1C,.,.,.,.,.,i
O=C(Nc1cccc(C(=O)OCc2cc(=O)n3c4c(sc3n2)CCCC4)c1)c1cccc(Cl)c1,3.9%,.,.,6.8%,10.5%,.
CC(=O)N[C@H]1[C@@H]([C@H](O)[C@H](O)CO)OC(C(=O)O)=C[C@@H]1N=C(N)N,.,-2.1%,.,.,.,.
COc1ccc(-n2cc(-c3ccccc3)c3c(NC4CCCC4)ncnc32)cc1,1.78µM*,.,.,-56.3%,?,.
Cc1sc2nc(C(C)C)nc(SCC(=O)N3CCN(C(=O)c4ccco4)CC3)c2c1C,-9.1%,31.6µM*,6.0%,-13.4%,-49.5%,.
CCCCCCCCCn1ccc(=N)cc1,?,2.12µM*,-2.4%,-2.9%,?,i
CCc1ccc(NC(=O)CC2C(=O)N(c3cccc(C)c3)C(=O)N2Cc2cccs2)cc1 (stereo not drawn),?,.,.,-30.8%,?,.
CCCn1c(=N)n(CC(=O)c2ccc(Cl)cc2)c2ccccc21,7.94µM*,?,13.0%,-21.4%,-25.4%,i
Cc1cc(C)cc(NC(=O)Nc2ccc(-n3ccc(C(F)(F)F)n3)cc2)c1,2.24µM*,-18.2%,0.3%,-26.7%,0.0%,?
Cc1ccc2oc(-c3ccc(NC(=O)COc4ccccc4)cc3O)nc2c1,.,.,.,-30.3%,-6.9%,.
CCC(C(=O)N1CCN(c2cccc(Cl)c2)CC1)c1ccccc1 (stereo not drawn),5.01µM*,-12.6%,-3.3%,-0.3%,-3.2%,i
COc1ccc(CC(=O)Nc2ccc(S(=O)(=O)N(C)C3CCN(C)CC3)cc2)cc1,-14.2%,0.6%,5.3%,-4.7%,2.7%,i
COc1ccc(/C=c2\s/c(=C\C(=O)C(C)(C)C)[nH]c2=O)cc1O,44.6%,.,2.7%,-34.1%,?,?
CS(=O)(=O)c1nc([N+](=O)[O-])nn1CCCc1ccccc1,?,?,-1.5%,-187.4%,?,.
COc1ccc(NC(=O)CC2C(=O)N(c3ccc(C)cc3)C(=O)N2Cc2ccc(C)cc2)cc1 (stereo not drawn),16.1%,-0.1%,.,0.5%,0.2%,i
COc1ccc(NC(C)C(=O)Nc2ccc(C(C)(C)C)cc2)cc1Cl (stereo not drawn),4.47µM*,-5.7%,10.5%,-37.2%,?,i
COC1CC2CCC(C)[C@](O)(O2)C(=O)C(=O)N2CCCCC2C(=O)OC(C(C)CC2CCC(O)C(OC)C2)CC(=O)C(C)/C=C(/C)C(O)C(OC)C(=O)C(C)CC(C)C=CC=C/C=C\1C (stereo partly drawn),.,.,1.0%,.,.,.
CCOc1ccc(CCN2C(=S)N([C@@H](Cc3ccccc3)CN3CCCC3CN3C(=S)NC[C@@H]3Cc3ccccc3)C[C@@H]2Cc2ccc(O)cc2)cc1 (stereo partly drawn),-29.0%,-2.4%,-2.9%,.,.,?
COc1ccccc1N1CCN(c2nc3ccccc3nc2C(C#N)C(=O)OC(C)C)CC1 (stereo not drawn),11.2µM*,-3.9%,-5.3%,8.5%,-27.7%,i
NC(CCc1ccccc1)c1csc(Nc2ccc(C(=O)c3ccccc3)cc2)n1 (stereo not drawn),-26.7%,?,-3.4%,15.8µM*,?,?

# Screening data (PubChem)
